# Rows were chosen to be rich in hits. Some 2.7% of all compounds tested hit in one or more screens of this group.
# SENP8 block-1 = blocks the human protease SENP8 | purified SENP8, Z-RLRGG-aminoluciferin cleavage, luminescence | inhibition, % at 10 µM | hit rate 1.2% among 330,000 | AID 2540; in the data active means inhibition above about 50%
# SENP7 inh = blocks the human protease SENP7; Q9BQF6; recombinant SENP7, Z-RLRGG-aminoluciferin luminescence, 40 min; inhibition, % at 5 µM; hit rate 1.5% among 330,000; AID 434973;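 active means inhibition above about 50% at the single test dose, limit read from the data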
# SENP8 block-2 = inhibitors of human SENP8 protease; recombinant SENP8, Nedd8 substrate fluorescence; Q96LD8; hit rate 0.64% among 360,000; inhibition, % at 20 µM; AID 602440; in the data active means inhibition mostly above about 40%, no sharp cut-off; inactive means mostly below about 27%
# SENP6 block = blocks the human protease SENP6; hit rate 1.8% among 330,000; Recombinant SENP6 catalytic domain, aminoluciferin luminescence; inhibition, % at 10 µM; Q9GZR1;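 active means inhibition above about 50% at the single tested dose, limit read from the data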
# Target sequence (Q9GZR1 628-1112 limits assumed): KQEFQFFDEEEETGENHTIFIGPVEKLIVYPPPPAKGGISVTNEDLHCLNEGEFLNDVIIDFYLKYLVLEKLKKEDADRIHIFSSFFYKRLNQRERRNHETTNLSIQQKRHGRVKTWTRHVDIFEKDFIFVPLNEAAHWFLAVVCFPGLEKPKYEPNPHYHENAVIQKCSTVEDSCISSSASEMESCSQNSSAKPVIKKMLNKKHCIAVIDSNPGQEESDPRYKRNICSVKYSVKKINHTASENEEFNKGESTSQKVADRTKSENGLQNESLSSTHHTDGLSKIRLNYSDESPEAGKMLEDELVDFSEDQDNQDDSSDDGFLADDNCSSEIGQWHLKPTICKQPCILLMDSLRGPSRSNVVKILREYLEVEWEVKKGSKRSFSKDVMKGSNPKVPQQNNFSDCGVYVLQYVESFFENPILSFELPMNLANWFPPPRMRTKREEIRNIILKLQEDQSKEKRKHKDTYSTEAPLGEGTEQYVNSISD
# HSP90 refold inh = HSP90 refolding inhibition in rabbit reticulocyte lysate; luciferase refolding luminescence, 3 h; inhibition, % at 5.6 µM; hit rate 0.91% among 290,000; AID 1789;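 active means inhibition above the screen-wide mean plus 3 SD, computed separately per campaign, cut at about 16% in these data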;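 further: inhibitors lower the luminescence because luciferase stays unfolded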
# SENP8 conf = confirmation of human SENP8 protease inhibitors. shares compounds with SENP7 inh. hit rate 40% among 6,200. Recombinant SENP8, Z-RLRGG-aminoluciferin luminescence, 60 min. inhibition, % at 12.5 µM;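 active means mean inhibition across replicates above about 50%, limit read from the data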
# SENP6 confirm = confirmation of human SENP6 protease inhibitors. shares compounds with SENP7 inh. recombinant SENP6, Z-RLRGG-aminoluciferin luminescence. inhibition, % at 12.5 µM. hit rate 58% among 6,200. AID 488915
# SENP7 conf = human SENP7 inhibition, confirmed; AID 488917; hit rate 69% among 6,200; shares compounds with SENP7 inh; inhibition, % at 12.5 µM; recombinant SENP7, Z-RLRGG-aminoluciferin luminescence, 40 min
# Casp3 SENP sel = selectivity test for SENP inhibitors: human caspase-3 inhibition | shares compounds with SENP7 inh | purified caspase-3, Z-DEVD-aminoluciferin luminescence, 60 min | inhibition, % at 12.5 µM | hit rate 60% among 6,200 | AID 488918;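 active means mean inhibition above about 50%, limit read from the data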
# SENP luc ctr = counter-screen for SENP inhibitors: luminescence interference; shares compounds with SENP7 inh; Pre-incubated SENP8/Z-RLRGG-aminoluciferin, luciferase luminescence interference; inhibition, % at 12.5 µM; hit rate 39% among 6,200; AID 488919;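 active means mean inhibition above about 50% when retested at one dose, limit read from the data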
# A number is an active result; – = inactive; · = no result shown.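 How the source made its calls, unless noted: active means mean inhibition above about 50% in the one-dose retest (limit read from the data); inactive means the rest.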
SMILES,SENP8 block-1,SENP7 inh,SENP8 block-2,SENP6 block,HSP90 refold inh,SENP8 conf,SENP6 confirm,SENP7 conf,Casp3 SENP sel,SENP luc ctr
COc1ccc(C(=O)COC(=O)c2n[nH]c3ccccc23)c(OC)c1,–,–,–,51,·,–,–,69,–,–
O=C1OC(c2ccccc2)=C/C1=C/c1cccs1,–,57,–,59,–,–,–,–,–,–
CCNC(=O)c1cc2ccccc2o1,–,–,–,–,–,·,·,·,·,·
Cc1ccc(N=Nc2c(C)[nH]n(C(N)=S)c2=O)cc1C,78,78,57,90,–,61,54,67,73,–
Cc1ccc(C(CC(=O)N2CCCCC2)c2ccccc2)c(O)c1C (configuration not stated),–,–,–,–,–,·,·,·,·,·
COc1cccc(/C=N/Nc2ccc(C(=O)O)cc2)c1O,98,99,–,99,95,99,100,102,98,97
CC(=O)Nc1cccc(NC(=O)C(=O)Nc2ccc3c(c2)N(C(=O)C2CC2)CCC3)c1,–,50,–,59,·,–,–,75,65,–
Cc1ccc(Nc2nc3ccccc3s2)c(C)c1,62,79,–,–,–,77,73,91,54,67
O=C(COc1ccc2ccccc2c1)NNC(=O)Cc1ccccc1,·,·,–,·,–,·,·,·,·,·
O=C(NCc1ccco1)c1cc([N+](=O)[O-])ccc1N1CCOCC1,–,–,–,95,–,–,–,–,–,–
COc1ccc2nc(NC(=O)Nc3ccccc3)sc2c1,–,85,–,68,–,–,–,91,52,–
c1ccc2sc(Nc3nc4cc5c(cc4s3)OCO5)nc2c1,–,64,–,–,–,–,–,–,–,–
COc1cccc(NC(=O)c2ccc(NC(=O)C(C)C)cc2)c1,55,75,–,73,–,–,56,85,74,–
Cc1cccc(Nc2nc(-c3ccc(O)c(O)c3)cs2)n1,–,–,–,65,–,–,–,71,–,67
O=C(Cn1c(NCCO)nc2ccccc21)NCC1CCCO1 (configuration not stated),–,–,–,–,–,·,·,·,·,·
O=C(Nc1ccc2oc(-c3ccccc3)nc2c1)c1cccnc1,–,–,–,–,–,·,·,·,·,·
Cn1cnnc1SCC(=O)c1cc2ccccc2oc1=O,–,67,–,–,–,–,–,–,–,–
O=C(/C=C/NNC(=O)c1ccccc1)c1ccc(Br)cc1,–,–,–,–,–,·,·,·,·,·
N/C(=N\OC(=O)c1ccco1)c1ccccn1,–,78,–,76,–,62,62,91,92,76
CC(=O)c1ccc(Oc2ncnc(N)c2[N+](=O)[O-])cc1,–,–,–,–,–,·,·,·,·,·
Cc1nc2cc(-c3ccc(F)cc3)[nH]n2c(=O)c1C,–,–,–,–,–,·,·,·,·,·
O=C(Oc1ccc2ccccc2c1Cl)N1CCCCCC1,54,53,–,76,–,71,70,87,–,–
C=CCOC(=O)c1ccccc1C(=O)OCC1CO1 (configuration not stated),·,·,–,·,·,·,·,·,·,·
Cc1occc1C(=O)N/N=C/c1ccc(-c2ccccc2)cc1,97.5,100.2,–,99.0,45.3,71.3,99.8,102.6,98.5,69.9
O=C(COC(=O)C1CCCO1)Nc1cccc(C(F)(F)F)c1 (configuration not stated),–,–,–,–,–,·,·,·,·,·
COC(=O)[C@]12CCCCC=C1N(Cc1ccc3c(c1)OCO3)C(=O)[C@H](CC(=O)NCCC(C)C)C2,·,·,–,·,·,·,·,·,·,·
Nc1ccc(-c2nc3ccccc3s2)cn1,66,69,–,79,–,75,73,91,78,–
CCC(=O)Nc1c2c(nc3c1CCC3)CCCC2,–,–,–,–,–,·,·,·,·,·

# Assay outcomes deposited in PubChem BioAssay by several laboratories.
